Screening data deposited in PubChem BioAssay by National Center for Advancing Translational Sciences (NCATS).
Compounds with a hit are over-represented: about 18% of the library has one in this group of screens.
TDP1 cell noCPT: qHTS for Inhibitors of human tyrosyl-DNA phosphodiesterase 1 (TDP1): qHTS in cells in absence of CPT; hit rate 15% among 420,000; AID 686978, 2013; DT40 Tdp1-/- hTDP1 cells, no CPT, ATP luminescence, 48 h; Potency, µM (highest dose often 46.2 µM), most hits filed as inhibitors; also: nearly all actives have a fitted effect of over 55% in size
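Seeded 400 DT40-hTDP1 cells/well (vehicle DMSO, no 20 nM CPT); pinned compounds; ≥48 hr at 37 °C; CellTiter-Glo luminescence as viability measure.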
HepG2 viability: qHTS for Inhibitors of TGF-b: Cytotox Counterscreen. Potency, µM (series often up to 46.1 µM), actives largely listed as cytotoxic. hit rate 0.76% among 410,000. HepG2 CAGA-GFP viability, ATP luminescence, 18 h
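CellTiter-Glo luminescence gave cytotoxicity after 18 hours at 37 degrees C. The cells were HepG2 CAGA-GFP in 1% FBS DMEM, stimulated with 500 pg/mL TGF-beta after compound addition. %Activity was normalised to no-cell wells (complete cell-killing) and DMSO (no toxicity), and curves were fitted and classified.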
TDP1 cell CPT: qHTS for Inhibitors of human tyrosyl-DNA phosphodiesterase 1 (TDP1): qHTS in cells in presence of CPT; chicken DT40 Tdp1-/-;hTDP1 cells + 20 nM CPT, ATP luminescence, 48 h; hit rate 12% among 420,000; Potency, µM (doses to about 46.2 µM), actives largely listed as inhibitors; also: nearly all actives have a fitted effect of over 55% in size
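Chicken DT40 Tdp1-/- cells stably complemented with human TDP1 were seeded at 400 cells/well in medium containing 20 nM camptothecin, exposed to pin-transferred compounds, and grown at 37 °C for at least 48 hr. Viability was read as ATP luminescence.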
TDP1 block: qHTS Assay for Inhibitors of Tyrosyl-DNA Phosphodiesterase (TDP1). Tyrosyl-DNA phosphodiesterase 1 (Homo sapiens), Q9NUW8. recombinant TDP1, AlphaScreen DNA substrate cleavage. Potency, µM (titrated, usually from 130 µM), most hits filed as inhibitors. hit rate 0.28% among 350,000; also: nearly all actives have a fitted effect of over 40% in size
Target sequence (Q9NUW8 whole entry, looked up): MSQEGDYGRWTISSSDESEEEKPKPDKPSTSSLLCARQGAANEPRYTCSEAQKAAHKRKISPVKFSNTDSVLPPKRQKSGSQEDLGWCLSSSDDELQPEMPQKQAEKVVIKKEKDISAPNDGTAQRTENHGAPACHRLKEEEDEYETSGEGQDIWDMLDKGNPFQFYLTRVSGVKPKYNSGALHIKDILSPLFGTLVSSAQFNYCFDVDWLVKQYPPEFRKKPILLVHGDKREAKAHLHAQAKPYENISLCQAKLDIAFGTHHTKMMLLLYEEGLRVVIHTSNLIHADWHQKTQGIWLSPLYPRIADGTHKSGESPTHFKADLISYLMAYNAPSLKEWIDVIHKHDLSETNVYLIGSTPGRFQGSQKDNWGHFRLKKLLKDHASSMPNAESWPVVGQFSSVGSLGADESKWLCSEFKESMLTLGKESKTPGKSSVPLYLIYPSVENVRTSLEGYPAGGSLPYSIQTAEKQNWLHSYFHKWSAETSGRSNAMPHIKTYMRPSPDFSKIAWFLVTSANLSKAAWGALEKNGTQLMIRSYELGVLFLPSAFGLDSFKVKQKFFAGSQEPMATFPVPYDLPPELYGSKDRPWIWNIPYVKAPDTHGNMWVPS
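AlphaScreen read-out: signal falls as enzyme removes the 3' tyrosine-FITC from a 5'-biotinylated DNA oligo (15 nM, 5 min, RT). Enzyme was E. coli-made recombinant Tdp1 at 1 nM, exposed to compound for 15 min beforehand; beads 10 ug/ml, 10 min.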
IL1B secr inh: qHTS for Inhibitors of Inflammasome Signaling: IL-1-beta AlphaLISA Primary Screen; THP-1 LPS/ATP IL-1B secretion, AlphaLISA, 16 h; stronger effect = lower value; activity change, % at 57.5 µM; hit rate 4.7% among 360,000; AID 743279, 2014; in the data active = activity change below about -50%; inconclusive = mostly about -30% to -49%
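THP-1 cells pretreated 1 hr with compounds (up to 57.5 uM final), then stimulated with LPS (250 ng/mL final) plus ATP (1.25 mM final); secreted IL-1B measured by AlphaLISA after 16 hr, decreased signal indicating inhibition.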
TGFb inhibitor: qHTS for Inhibitors of TGF-b; HepG2 CAGA-GFP TGF-b/SMAD3 reporter, GFP fluorescence, 18 h; TGF-beta stimulated, 500 pg/mL final; Potency, µM (titrated, usually from 46.1 µM), usual class: inhibitors; hit rate 1.2% among 410,000; AID 588855, 2011; also: nearly all actives have a fitted effect of over 65% in size
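Smad-responsive CAGA-GFP expression was quantified in HEPG2 cells exposed to compounds and 500 pg/mL final TGF-beta for 18 h at 37 degrees C; unstimulated wells defined full inhibition.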
A number is an active result; . = inactive; ? = inconclusive; / = no result shown; [ ] = another dose, or the depositor's remark. Unless noted, calls follow the shape of the dose curve; as a rule, active = well fitted curve in the direction sought with a large enough effect; inconclusive = small, poorly fitted or top-dose-only effect, or another doubt; inactive = no such curve, though single readings can be large; an effect the other way counts as inactive or inconclusive.

SMILES	TDP1 cell noCPT	HepG2 viability	TDP1 cell CPT	TDP1 block	IL1B secr inh	TGFb inhibitor
O=C(OCC(=O)N1CCN(C(=O)c2ccco2)CC1)c1cc(-c2ccccc2)nc2ccccc12	?	.	.	.	-70	.
COc1ccc(-c2ccc(N)cn2)cn1	.	.	.	.	.	.
NC(=O)c1ccc2c(c1)S(=O)(=O)c1ccccc1C2=O	16µM	.	.	.	.	.
CCOc1ccc(C2c3c(-c4ccccc4O)n[nH]c3C(=O)N2Cc2cccnc2)cc1OC (stereo not drawn)	.	.	.	.	/	.
Cc1ccc2nc(N3CCN(Cc4nnnn4C4CCCC4)CC3)c(C#N)cc2c1	23µM	.	?	.	.	.
c1ccc(Nc2nc3ccccc3[nH]2)nc1	?	.	?	.	-80.5	?
CC(=O)c1sc(C(C)(C)C)cc1NC(=O)/C=C/C(=O)O	?	.	.	.	-96	.
CCOC(=O)c1c(C)n(C)c2ccc(OCC(O)CNCCc3ccccc3)cc12 (stereo not drawn)	?	.	?	/	-60	?
COCc1cc(C)nc(Nc2ccccc2OC)c1C#N	.	.	.	/	.	.
CCOc1ccc(NC(=O)CCc2c(C)nc3c4c(C)cc(C)nc4nn3c2C)cc1	.	.	.	.	/	.
CC(OC(=O)CCNS(=O)(=O)c1cccs1)C(=O)Nc1ccc(S(N)(=O)=O)cc1 (stereo not drawn)	.	.	.	.	.	.
CCOC(=O)C1(C)CCCN(C(=O)c2cccc3ccccc23)C1 (stereo not drawn)	.	.	.	/	.	.
CCCCOc1ccc(C(=O)NCC(=O)NC2CCCCC2)cc1	.	.	.	.	.	.
CCOC(=O)COc1ccc2cc(C(=O)OCC)c(=O)oc2c1	.	.	.	.	-80	.
COc1ccc(OC)c(NC(=O)c2nc(SCc3ccc(F)cc3)ncc2Cl)c1	.	.	.	.	/	.
CN(C)S(=O)(=O)c1ccc(Cl)c(NC(=O)COC(=O)CCC2CCCCC2)c1	.	.	.	.	.	.
CCOc1ccc(NC(=O)c2ccc(S(=O)(=O)N(C)C)cc2)cc1	.	.	.	.	.	.
O=C(O)/C=C/C(=O)Nc1ccc(SC(F)(F)C(F)(F)C(F)(F)F)cc1	.	.	.	.	-54	.
CCn1c2ccccc2c2cc(C3C(C#N)=C(N)Oc4n[nH]c(COC)c43)ccc21 (stereo not drawn)	26µM	4µM	?	.	?	10µM
CC(C)(C)OC(=O)[C@H](Cc1ccccc1)NC(=O)c1nc[nH]c1C(=O)NCc1ccccc1	.	.	?	.	.	?
CC[C@H](C)[C@@H](C(=O)NCCCCCCCCCCC(=O)N1CCN(C(=O)OC(C)(C)C)CC1)n1cc(CCCCCNC(=O)OC(C)(C)C)nn1	5.8µM	.	4.6µM	.	.	?
Cc1nn(CC(=O)N2CCC(C(N)=O)CC2)c(=O)c2nn(-c3ccccc3)c(C)c12	.	.	.	.	.	.
CCOC(=O)c1cnc2ccc(OCC)cc2c1NCc1ccccc1OC	5.2µM	.	5.2µM	.	-89	.
Cc1ccc2occ(CC(=O)N3CCN(c4cccc(Cl)c4)CC3)c2c1	?	.	?	.	/	?
COc1ccc(NC(=O)CCS(=O)(=O)c2nc(-c3ccc4c(c3)OCO4)cc(C(F)(F)F)n2)cc1	7.3µM	11µM	6.5µM	.	/	?
SMILES	TDP1 cell noCPT	HepG2 viability	TDP1 cell CPT	TDP1 block	IL1B secr inh	TGFb inhibitor
O=C(CSc1ccc2nc(-c3ccccc3)cn2n1)Nc1ccccc1	26µM	.	?	.	/	.
O=C(O)Cc1ccc(NC(=O)c2ccc3c(c2)C(=O)N(Cc2ccco2)C3=O)cc1	.	.	.	.	.	.
Cc1nc2ncnn2c(N2CCN(c3cccc(C(F)(F)F)c3)CC2)c1C	21µM	.	16µM	.	?	.
Cc1ccc(O)c(C(=O)CC(=O)c2ccccc2Cl)c1	4.6µM	.	2.3µM	.	.	.
COc1ccc(OC)c(-c2csc(NC(=O)C3c4ccccc4Oc4ccccc43)n2)c1	.	.	.	.	.	.
CC(C)c1cccc(-c2csc(C(O)c3ccc(F)c(F)c3)n2)c1 (stereo not drawn)	?	.	?	/	.	?
COc1ccc(N2CCN(CCCNC(=O)C3CCC(CNc4nc(=S)[nH]c5ccccc45)CC3)CC2)cc1 (stereo not drawn)	23.1µM	.	?	.	.	.
Cn1nc(C(=O)Nc2ccc(S(=O)(=O)N3CCCCC3)cc2)ccc1=O	21µM	.	?	.	.	.
CCC1(c2ccccc2)NC(=O)N(Cc2cccc([N+](=O)[O-])c2)C1=O (stereo not drawn)	.	.	?	/	.	.
Cc1ccc(-c2c[n+](CC(=O)N3c4ccccc4Sc4ccccc43)c3n2CCC3)cc1	5.17µM	.	5.17µM	.	-57.9	.
COc1cc(-c2nnc3sc(Cc4ccccc4)nn23)cc(OC)c1OC	?	.	21µM	.	.	.
Nc1ncncc1-c1ccc([N+](=O)[O-])cc1	?	.	16µM	.	.	.
COc1ccc(OCC(=O)N/N=C/c2cccc3cccnc23)cc1	?	.	?	/	.	.
O=C(COC(=O)/C=C/c1ccc(S(=O)(=O)N2CCOCC2)cc1)NCc1ccc2c(c1)OCO2	?	.	?	.	.	.
CCC1CCCCN1CCCNC(=O)c1ccc2c(c1)N(Cc1ccccc1)C(=O)c1ccccc1S2(=O)=O (stereo not drawn)	?	.	?	.	/	/
O=C(N/N=C\c1ccc(-c2ccc([N+](=O)[O-])cc2)o1)C1COc2ccccc2O1 (stereo not drawn)	23µM	.	?	.	.	.
COc1ccc(Cl)cc1NC(=O)CN1C(=O)NC(Cc2c[nH]c3ccccc23)C1=O (stereo not drawn)	?	.	?	.	-57	?
O=C(NCC1COc2ccccc2O1)C1CCCN(S(=O)(=O)c2cccc3cccnc23)C1 (stereo not drawn)	?	.	21µM	.	.	.
Cc1ccc(NC(=O)CN2C(=O)CC(c3ccc(F)cc3)=Nc3ccccc32)cc1F	12µM	.	12µM	.	/	.
CCC1(C2C=COC=C2)NC(=O)NC1=O (stereo not drawn)	.	.	.	/	.	.
